About 83,000 compounds went through this panel and 20% of them were active in at least one assay; those are over-represented in the sample as a whole.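 How to read the values: 0–100, growth inhibition (40 = 60% inhibited); 0, no net growth; -100 to 0, cell death (-40 = 40% of starting cells died; -100 = all dead).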 Values without a mark were called inactive. The source made the active and inactive calls. How the source made its calls: active means growth percent below 10; inactive means the rest.

The subject of this experiment is HL-60(TB) leukemia. Kind of experiment: NCI-60 one-dose screen, 48 h (100 = growth as untreated, 0 = no growth, -100 = all killed). As to conditions: 10 µM unless noted.
In the case of `CCCCCCCCCCCCCCCCOc1ccc(S(=O)(=O)N(C)C)cc1[N+](=O)[O-]`, the growth was 110%. In the case of `NC(=O)c1cccc(-c2ccc(S(=O)(=O)Nc3ccc4c(c3)N(C(=O)C3CC3)CCC4)cc2)c1` it was 1.43% (active); in that of `O=C1/C(=C/c2ccc(F)c(F)c2)CN(C(=O)C(Cl)Cl)C/C1=C\c1ccc(F)c(F)c1`, -47.1% (active); in that of `O=c1c2ccccc2c(Br)c(Br)c2ccccc12`, 70.9%. Under `COc1ccc(C/C(C)=C(\c2ccc(Cl)cc2)c2ccc(OCCN3CCCC3)cc2)cc1` stands 76.9%; under `CCN(CCCNc1cc2c(c(N)c1S(=O)(=O)O)C(=O)c1ccccc1C2=O)c1ccccc1`, 84.9%.

Turning to `COc1c(CCC[P+](c2ccccc2)(c2ccccc2)c2ccccc2)cc2c(c1OC)OCO2`, the growth was 10.2%. In the case of `O=c1c2cccc3c(N4CCCC4)ccc(c32)c2nc3ccccc3n12` it was 72%; in that of `COc1cc2c(cc1-c1c(C)noc1C)ncc1nc(C3CCCCC3)n([C@H](C)COC(F)F)c12`, 31%. In the case of `C#CCNC(=O)[C@H](Cc1ccccc1)NC(=O)[C@]12CC[C@@H](C(=C)C)[C@@H]1[C@H]1CC[C@@H]3[C@@]4(C)Cc5c([nH]c6ccccc56)C(C)(C)[C@@H]4CC[C@@]3(C)[C@]1(C)CC2` it was 93.1%.

Turning to `CC(=O)OCC1OC(OC2C(COC(C)=O)OC(OCCC[S-])C(OC(C)=O)C2OC(C)=O)C(OC(C)=O)C(OC(C)=O)C1OC(C)=O.[Au+].c1ccc(CN2[CH-]N(Cc3ccccc3)C(c3ccccc3)=C2c2ccccc2)cc1` (stereo not given), the growth was 13.6%.

With `O=C(OC[C@@H]1CO1)c1cccc2c(=O)c3ccccc3[nH]c12`, the growth was -51.4% (active).

`Clc1ccc(Nc2ccnc(N3CCN(c4ccnc5cc(Cl)ccc45)CC3)n2)cc1`: the growth is 72.1%. In the case of `O=C1OCC2=C1C(c1cccc(F)c1)c1cc3c(cc1N2CCO)CCC3` (stereo not given) it was -29.8% (active); in that of `Nc1ccc(N=Nc2ccccc2)cc1[N+](=O)[O-]`, 97.1%; in that of `Oc1ccc2ccccc2c1N=Nc1ccccn1`, -32.4% (active). In the case of `CCOc1cc(\C=N/N=C(N)/C(N)=N\N=C/c2ccc(O)c(OCC)c2)ccc1O` it was 121%; in that of `CC(C)=CCc1ccc(O)c(=O)cc1C(C)C`, -1.27% (active). In the case of `Nc1nc(Cl)cc(=O)n1Cc1ccccc1` it was 100%. Take `CS(=O)(=O)Nc1cc(-c2ccc3ncnc(Nc4cccc(Cl)c4F)c3c2)cnc1Cl`: the growth was 80.1%. Regarding `O=c1[nH]c(CN2CCN(c3ccccc3)CC2)nc2c(Br)cc(Br)cc12`, the growth is 99.2%. As to `CN(C)CCCNC(=O)C(c1ccccc1)c1ccccc1`, the growth is 106%.

On to `Oc1ccc(Cc2ccccc2)c2cccnc12`, for which the growth was -15.8% (active). In the case of `COc1ccc(NC(=O)c2sc3nc(C)c(C(C)=O)cc3c2N)cc1` it was 94%; in that of `COc1ccc(/C=N/NC(=O)Cn2nnc3ccccc32)cc1`, 105%; in that of `C=C1c2c(C)nn(-c3ccc(N)cc3)c2N(C)C23CC1C1(C)c4c(C)nn(-c5ccc(N)cc5)c4N(C)C(C)(CC12)C3` (stereo not given), 55.7%. Under `O=C1c2cc3c(cc2-c2c1c1ccc(Cl)cc1c(=O)n2C[C@H](O)CO)OCO3` stands -14.9% (active); under `CC1(C)CC(=O)C=C(N)C1`, 71.8%. In the case of `COCCn1cc(-c2csc(-c3c[nH]c4ccc(F)cc34)n2)c2cccnc21` it was 13.9%. Regarding `Cc1cc(Nc2nc(C(=O)Nc3ccccc3)nc3ccccc23)n[nH]1`, the growth is 63.5%. Under `O=C(/C=C/c1ccccc1)CC(c1ccccc1)N1CCOCC1` (stereo not given) stands 70.7%.

`COc1ccc(S(=O)(=O)N2CCN(C)CC2)cc1NC(=O)c1[nH]c(C)c2c1CCCCC2=O`: the growth was 8.16% (active). As to `N#CCCN=Nc1c(O)[nH]c2ccc([N+](=O)[O-])cc12`, the growth was 96.6%.

For `CC(=O)OC1Oc2cc(C)c(C)cc2-c2oc(=O)c(-c3cc4ccccc4oc3=O)cc21` (stereo not given), the growth was 93.4%. As to `Cc1cc(N2CCCCC2)nc(N(CCNc2ccnc3cc(Cl)ccc23)Cc2ccco2)n1`, the growth is -46.3% (active). In the case of `COc1ccc(C2CC(c3cccs3)=NN2c2ccc(S(N)(=O)=O)cc2)cc1` (stereo not given) it was 73.7%; in that of `CC(C)[C@H]1CCC2=C3CC[C@]45OC(=O)[C@@]6(CCC(C)(C)C[C@H]64)CC[C@@]5(C)[C@]3(C)CC[C@@]21C`, 3.99% [100 µM] (active); in that of `CC1(C)N=C(N)N=C(N)N1c1ccc(F)c(C(F)(F)F)c1`, 13.4%.

`O=C(O)c1ccc2c(c1)C(=O)N(Cc1ccccc1)C2=O`: the growth is 93.1%. In the case of `O=c1[nH]c(=S)[nH]c2nc[nH]c12` it was 87%.

For the origin of these results see PubChem BioAssay (NCI).
